Experimental findings from article PMC7862700, “An all-to-all approach to the identification of sequence-specific readers for epigenetic DNA modifications on cytosine” are described below.

Assay in all cases: DAPPL (digital affinity profiling via proximity ligation, sequencing); 10 mM Tris-HCl pH 7.5, 50 mM NaCl, 1 mM DTT, 4% glycerol, room temperature, 30 min; GST-TFs on glutathione beads, 16-mer random dsDNA library, 0.1% formaldehyde crosslink after washing; high values mean tight binding
Assay [1] concerns the target T1, FEV (Homo sapiens, UniProt Q99581 1-238).
T1 sequence: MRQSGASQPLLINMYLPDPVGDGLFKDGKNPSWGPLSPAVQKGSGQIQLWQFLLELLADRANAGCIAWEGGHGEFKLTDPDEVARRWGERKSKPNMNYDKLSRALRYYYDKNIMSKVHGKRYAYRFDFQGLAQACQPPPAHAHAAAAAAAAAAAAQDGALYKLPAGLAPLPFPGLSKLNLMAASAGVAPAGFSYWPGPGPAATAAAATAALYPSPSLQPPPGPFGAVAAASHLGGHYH
To be noted: protein: recombinant; tags: N-terminal GST; dsDNA, one strand shown. In short, it runs like this: (§1)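 Human transcription factors carrying a GST fusion were produced in yeast, bound to glutathione beads, tagged with DNA barcodes and pooled together with a tag-only sample. Each pool was held with 200 nmole of a random double-stranded 16-mer DNA library in Tris/NaCl/DTT/glycerol buffer for 30 min at room temperature, then washed, crosslinked in 0.1% formaldehyde, proximity-ligated with BsaI/T4 ligase (1 h, 37 °C), PCR-amplified and sequenced on an Illumina NextSeq500. Binding signal is the read frequency of each hexamer for a given factor divided by its frequency in the tag-only sample.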

For assay [2], the target named is ETV5 (Homo sapiens, UniProt P41161 1-510). To be noted: protein: recombinant; tags: N-terminal GST; dsDNA, one strand shown. In short, it runs like this: as §1
For assay [3], the target named is HSF1 (Homo sapiens, UniProt Q00613 1-529). To be noted: protein: recombinant; tags: N-terminal GST; chain copies: 3; dsDNA, one strand shown. Summed up: as §1
The target in assay [4] is T2, SPIC (Homo sapiens, UniProt Q8N5J4 1-248).
T2 sequence: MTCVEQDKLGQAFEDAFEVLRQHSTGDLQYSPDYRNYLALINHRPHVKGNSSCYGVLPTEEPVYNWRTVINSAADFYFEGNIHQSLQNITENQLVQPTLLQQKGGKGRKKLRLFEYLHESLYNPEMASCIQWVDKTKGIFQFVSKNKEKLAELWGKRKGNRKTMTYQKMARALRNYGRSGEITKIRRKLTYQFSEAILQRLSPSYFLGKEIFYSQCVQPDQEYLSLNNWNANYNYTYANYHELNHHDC
To be noted: protein: recombinant; tags: N-terminal GST; dsDNA, one strand shown. Summed up: as §1

Assay [5] has as its target ELF4 (Homo sapiens, UniProt Q99607 1-663). To be noted: protein: recombinant; tags: N-terminal GST; dsDNA, one strand shown. Summed up:
as §1

Assay [6] deals with T3, ELK4 (Homo sapiens, UniProt P28324-2 1-405).
T3 sequence: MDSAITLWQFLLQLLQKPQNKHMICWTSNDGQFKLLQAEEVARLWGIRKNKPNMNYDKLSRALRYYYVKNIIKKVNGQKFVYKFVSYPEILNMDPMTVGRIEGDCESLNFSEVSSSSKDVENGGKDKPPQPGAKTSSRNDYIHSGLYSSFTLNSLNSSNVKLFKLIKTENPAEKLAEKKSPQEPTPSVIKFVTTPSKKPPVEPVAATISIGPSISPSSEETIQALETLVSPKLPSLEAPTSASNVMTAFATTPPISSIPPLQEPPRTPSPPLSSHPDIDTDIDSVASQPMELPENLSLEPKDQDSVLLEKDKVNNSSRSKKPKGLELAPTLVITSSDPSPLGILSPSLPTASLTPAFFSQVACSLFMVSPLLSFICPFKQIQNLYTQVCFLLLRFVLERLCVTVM
To be noted: protein: recombinant; tags: N-terminal GST; dsDNA, one strand shown. In short, it runs like this: as §1

Assay [7] concerns the target T4, ETV2 (Homo sapiens, UniProt O00321 1-342).
T4 sequence: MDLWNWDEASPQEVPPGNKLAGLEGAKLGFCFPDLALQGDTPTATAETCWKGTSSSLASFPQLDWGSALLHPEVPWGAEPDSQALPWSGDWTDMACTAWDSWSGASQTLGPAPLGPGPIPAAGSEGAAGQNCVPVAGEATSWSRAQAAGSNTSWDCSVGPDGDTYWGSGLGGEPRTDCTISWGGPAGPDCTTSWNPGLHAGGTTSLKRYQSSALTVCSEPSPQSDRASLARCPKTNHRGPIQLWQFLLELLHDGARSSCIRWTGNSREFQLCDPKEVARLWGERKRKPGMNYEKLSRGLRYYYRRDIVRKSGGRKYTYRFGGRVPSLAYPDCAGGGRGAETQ
To be noted: protein: recombinant; tags: N-terminal GST; dsDNA, one strand shown. In short, it runs like this:
as §1

The target of assay [8] is T5, ELF3 (Homo sapiens, UniProt P78545 1-371).
T5 sequence: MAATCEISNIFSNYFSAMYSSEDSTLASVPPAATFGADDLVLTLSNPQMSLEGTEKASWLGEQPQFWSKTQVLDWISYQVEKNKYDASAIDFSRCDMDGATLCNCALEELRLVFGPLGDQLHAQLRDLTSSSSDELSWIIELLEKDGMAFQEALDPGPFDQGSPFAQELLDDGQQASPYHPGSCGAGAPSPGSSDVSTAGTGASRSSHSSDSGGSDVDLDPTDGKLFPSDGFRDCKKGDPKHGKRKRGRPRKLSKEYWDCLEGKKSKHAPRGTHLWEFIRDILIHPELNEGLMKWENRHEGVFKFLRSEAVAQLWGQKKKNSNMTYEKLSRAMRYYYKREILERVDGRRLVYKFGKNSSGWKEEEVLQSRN
To be noted: protein: recombinant; tags: N-terminal GST; dsDNA, one strand shown. In short, it runs like this:
as §1

Assay [9] has as its target CRX (Homo sapiens, UniProt O43186 1-299). To be noted: protein: recombinant; tags: N-terminal GST; dsDNA, one strand shown. Summed up: as §1
Assay [10] concerns the target ETV1 (Homo sapiens, UniProt P50549 1-477). To be noted: protein: recombinant; tags: N-terminal GST; dsDNA, one strand shown. Summed up:
as §1

The target of assay [11] is T6, ERF (Homo sapiens, UniProt P50548 1-548).
T6 sequence: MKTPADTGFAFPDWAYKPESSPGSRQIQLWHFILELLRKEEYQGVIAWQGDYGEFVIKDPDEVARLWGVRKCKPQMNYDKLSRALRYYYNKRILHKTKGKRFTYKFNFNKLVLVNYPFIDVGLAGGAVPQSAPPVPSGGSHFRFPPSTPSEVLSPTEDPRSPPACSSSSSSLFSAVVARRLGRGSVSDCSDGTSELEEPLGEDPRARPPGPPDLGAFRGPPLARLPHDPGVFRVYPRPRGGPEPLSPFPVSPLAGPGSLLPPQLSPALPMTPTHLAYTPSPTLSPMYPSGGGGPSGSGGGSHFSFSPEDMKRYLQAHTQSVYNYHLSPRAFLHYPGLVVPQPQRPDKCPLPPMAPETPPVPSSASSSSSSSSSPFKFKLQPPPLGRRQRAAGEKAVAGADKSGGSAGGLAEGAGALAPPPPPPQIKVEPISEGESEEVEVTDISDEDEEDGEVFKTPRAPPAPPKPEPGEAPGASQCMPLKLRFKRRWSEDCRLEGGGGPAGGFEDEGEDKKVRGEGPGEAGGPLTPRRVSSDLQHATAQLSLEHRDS
To be noted: protein: recombinant; tags: N-terminal GST; dsDNA, one strand shown. Summed up:
as §1

For assay [12], the target named is T7, ETV3L (Homo sapiens, UniProt Q6ZN32 1-361).
T7 sequence: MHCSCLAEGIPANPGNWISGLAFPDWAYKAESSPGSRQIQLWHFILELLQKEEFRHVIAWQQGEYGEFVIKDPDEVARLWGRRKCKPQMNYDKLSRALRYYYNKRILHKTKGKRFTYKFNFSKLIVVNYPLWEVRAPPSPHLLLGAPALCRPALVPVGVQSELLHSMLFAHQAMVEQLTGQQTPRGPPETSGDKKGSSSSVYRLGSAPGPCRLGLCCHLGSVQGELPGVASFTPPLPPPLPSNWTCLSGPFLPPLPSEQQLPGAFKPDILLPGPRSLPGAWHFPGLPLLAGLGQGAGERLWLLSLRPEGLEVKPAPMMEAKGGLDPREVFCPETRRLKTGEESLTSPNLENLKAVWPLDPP
To be noted: protein: recombinant; tags: N-terminal GST; dsDNA, one strand shown. Summed up:
as §1

Assay [13] addresses T8, ETS2 (Homo sapiens, UniProt P15036 1-469).
T8 sequence: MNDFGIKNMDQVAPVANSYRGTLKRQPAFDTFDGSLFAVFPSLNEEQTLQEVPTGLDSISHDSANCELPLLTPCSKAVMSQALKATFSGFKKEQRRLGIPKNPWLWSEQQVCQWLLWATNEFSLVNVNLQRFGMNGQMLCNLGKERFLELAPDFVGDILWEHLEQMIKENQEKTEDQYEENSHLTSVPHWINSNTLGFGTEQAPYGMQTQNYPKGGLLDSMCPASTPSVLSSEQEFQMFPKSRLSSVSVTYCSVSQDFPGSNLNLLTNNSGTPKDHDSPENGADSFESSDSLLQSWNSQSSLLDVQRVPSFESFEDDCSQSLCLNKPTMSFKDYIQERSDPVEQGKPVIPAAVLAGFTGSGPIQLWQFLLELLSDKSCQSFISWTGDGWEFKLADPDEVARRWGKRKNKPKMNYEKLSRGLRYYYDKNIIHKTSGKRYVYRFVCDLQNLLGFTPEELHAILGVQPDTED
To be noted: protein: recombinant; tags: N-terminal GST; dsDNA, one strand shown. In short, it runs like this: as §1

The target of assay [14] is T9, SPDEF (Homo sapiens, UniProt O95238 1-335).
T9 sequence: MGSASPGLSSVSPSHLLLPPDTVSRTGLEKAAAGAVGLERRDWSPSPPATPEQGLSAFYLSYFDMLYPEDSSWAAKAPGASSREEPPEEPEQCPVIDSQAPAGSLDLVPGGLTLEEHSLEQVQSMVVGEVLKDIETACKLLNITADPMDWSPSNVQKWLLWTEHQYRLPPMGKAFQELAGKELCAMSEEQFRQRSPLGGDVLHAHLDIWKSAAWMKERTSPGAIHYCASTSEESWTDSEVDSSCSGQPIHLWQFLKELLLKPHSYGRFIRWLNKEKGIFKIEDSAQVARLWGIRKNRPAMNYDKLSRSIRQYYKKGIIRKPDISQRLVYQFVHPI
To be noted: protein: recombinant; tags: N-terminal GST; dsDNA, one strand shown. Summed up:
as §1

For assay [15], the target named is T10, ETV7 (Homo sapiens, UniProt Q9Y603 1-341).
T10 sequence: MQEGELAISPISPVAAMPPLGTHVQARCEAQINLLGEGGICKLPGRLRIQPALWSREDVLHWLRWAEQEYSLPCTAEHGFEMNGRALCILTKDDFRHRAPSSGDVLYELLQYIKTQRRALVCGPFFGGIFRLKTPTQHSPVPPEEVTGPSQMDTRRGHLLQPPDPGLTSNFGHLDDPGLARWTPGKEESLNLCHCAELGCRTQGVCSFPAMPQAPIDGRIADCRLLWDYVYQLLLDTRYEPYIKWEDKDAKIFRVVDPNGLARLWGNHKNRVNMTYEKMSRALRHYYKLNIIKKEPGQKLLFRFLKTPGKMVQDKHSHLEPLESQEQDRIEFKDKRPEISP
To be noted: protein: recombinant; tags: N-terminal GST; dsDNA, one strand shown. Summed up: as §1

The target of assay [16] is T11, ELF5 (Homo sapiens, UniProt Q9UKW6-2 1-255).
T11 sequence: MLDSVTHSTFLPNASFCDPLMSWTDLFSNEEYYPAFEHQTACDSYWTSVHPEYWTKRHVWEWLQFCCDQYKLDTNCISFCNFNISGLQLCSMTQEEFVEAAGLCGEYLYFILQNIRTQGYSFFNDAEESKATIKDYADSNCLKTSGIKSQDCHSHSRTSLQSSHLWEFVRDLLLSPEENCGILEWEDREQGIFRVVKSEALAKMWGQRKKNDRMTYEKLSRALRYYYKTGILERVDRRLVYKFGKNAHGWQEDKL
To be noted: protein: recombinant; tags: N-terminal GST; dsDNA, one strand shown. Summed up: as §1

Assay [17] addresses T12, ETV3 (Homo sapiens, UniProt P41162-2 1-143).
T12 sequence: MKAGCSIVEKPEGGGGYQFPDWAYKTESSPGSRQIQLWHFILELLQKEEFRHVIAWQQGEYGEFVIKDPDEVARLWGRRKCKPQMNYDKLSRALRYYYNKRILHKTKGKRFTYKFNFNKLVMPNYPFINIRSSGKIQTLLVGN
To be noted: protein: recombinant; tags: N-terminal GST; dsDNA, one strand shown. Summed up:
as §1

In assay [18] the target is ETV6 (Homo sapiens, UniProt P41212 1-452). To be noted: protein: recombinant; tags: N-terminal GST; dsDNA, one strand shown. In short, it runs like this:
as §1

Chain of ETV1 (P50549 whole entry): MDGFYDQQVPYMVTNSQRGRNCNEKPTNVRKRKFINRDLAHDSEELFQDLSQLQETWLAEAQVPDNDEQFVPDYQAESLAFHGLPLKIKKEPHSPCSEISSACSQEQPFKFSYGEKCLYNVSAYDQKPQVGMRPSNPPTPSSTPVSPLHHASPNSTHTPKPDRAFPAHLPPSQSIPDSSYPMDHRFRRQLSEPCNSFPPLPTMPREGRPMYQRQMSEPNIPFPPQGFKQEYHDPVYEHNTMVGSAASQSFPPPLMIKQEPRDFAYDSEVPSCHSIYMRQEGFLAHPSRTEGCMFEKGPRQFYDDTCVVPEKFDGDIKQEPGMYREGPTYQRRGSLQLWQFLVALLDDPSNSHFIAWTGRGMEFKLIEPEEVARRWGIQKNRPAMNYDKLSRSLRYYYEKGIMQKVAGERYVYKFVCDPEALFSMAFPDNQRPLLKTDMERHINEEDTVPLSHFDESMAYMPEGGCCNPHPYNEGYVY
Chain of ELF4 (Q99607 whole entry): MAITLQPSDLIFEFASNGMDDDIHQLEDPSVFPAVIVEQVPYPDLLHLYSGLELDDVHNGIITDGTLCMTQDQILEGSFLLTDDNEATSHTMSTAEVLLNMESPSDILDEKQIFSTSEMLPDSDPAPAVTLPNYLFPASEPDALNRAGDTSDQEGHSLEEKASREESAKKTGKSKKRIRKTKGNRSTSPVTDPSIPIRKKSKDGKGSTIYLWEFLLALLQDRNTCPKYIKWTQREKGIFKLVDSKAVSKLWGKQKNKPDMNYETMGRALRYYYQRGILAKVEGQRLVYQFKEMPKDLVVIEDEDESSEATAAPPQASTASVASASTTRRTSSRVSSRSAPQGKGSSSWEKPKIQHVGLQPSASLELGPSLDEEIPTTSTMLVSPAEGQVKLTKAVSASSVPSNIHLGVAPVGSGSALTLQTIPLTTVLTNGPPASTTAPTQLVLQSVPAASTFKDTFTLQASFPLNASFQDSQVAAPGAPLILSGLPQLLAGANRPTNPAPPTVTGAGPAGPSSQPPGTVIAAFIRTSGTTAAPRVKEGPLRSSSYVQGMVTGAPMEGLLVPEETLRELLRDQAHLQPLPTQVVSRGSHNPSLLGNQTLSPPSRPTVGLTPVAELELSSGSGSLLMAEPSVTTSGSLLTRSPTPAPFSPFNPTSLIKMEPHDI
Chain of CRX (O43186 whole entry): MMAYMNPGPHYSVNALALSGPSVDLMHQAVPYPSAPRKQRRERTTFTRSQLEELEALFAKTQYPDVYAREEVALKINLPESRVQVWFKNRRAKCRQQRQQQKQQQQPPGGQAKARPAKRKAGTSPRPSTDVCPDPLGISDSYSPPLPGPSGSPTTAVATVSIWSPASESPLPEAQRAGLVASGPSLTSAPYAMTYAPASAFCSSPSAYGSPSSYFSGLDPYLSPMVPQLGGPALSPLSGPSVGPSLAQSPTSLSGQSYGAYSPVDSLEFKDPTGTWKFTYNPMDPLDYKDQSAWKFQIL
Chain of ETV6 (P41212 whole entry): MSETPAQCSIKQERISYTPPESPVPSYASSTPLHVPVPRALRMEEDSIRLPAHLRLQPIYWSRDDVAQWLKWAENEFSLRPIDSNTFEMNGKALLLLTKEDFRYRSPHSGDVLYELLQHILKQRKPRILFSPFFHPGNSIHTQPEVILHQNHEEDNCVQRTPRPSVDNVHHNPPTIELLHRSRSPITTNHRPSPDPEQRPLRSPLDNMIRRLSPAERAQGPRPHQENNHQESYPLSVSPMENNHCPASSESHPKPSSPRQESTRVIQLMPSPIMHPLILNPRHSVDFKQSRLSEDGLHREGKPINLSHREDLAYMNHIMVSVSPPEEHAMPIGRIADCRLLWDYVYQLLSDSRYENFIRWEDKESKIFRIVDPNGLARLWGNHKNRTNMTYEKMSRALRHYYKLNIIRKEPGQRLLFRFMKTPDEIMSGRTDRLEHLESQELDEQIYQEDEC
Chain of ETV5 (P41161 whole entry): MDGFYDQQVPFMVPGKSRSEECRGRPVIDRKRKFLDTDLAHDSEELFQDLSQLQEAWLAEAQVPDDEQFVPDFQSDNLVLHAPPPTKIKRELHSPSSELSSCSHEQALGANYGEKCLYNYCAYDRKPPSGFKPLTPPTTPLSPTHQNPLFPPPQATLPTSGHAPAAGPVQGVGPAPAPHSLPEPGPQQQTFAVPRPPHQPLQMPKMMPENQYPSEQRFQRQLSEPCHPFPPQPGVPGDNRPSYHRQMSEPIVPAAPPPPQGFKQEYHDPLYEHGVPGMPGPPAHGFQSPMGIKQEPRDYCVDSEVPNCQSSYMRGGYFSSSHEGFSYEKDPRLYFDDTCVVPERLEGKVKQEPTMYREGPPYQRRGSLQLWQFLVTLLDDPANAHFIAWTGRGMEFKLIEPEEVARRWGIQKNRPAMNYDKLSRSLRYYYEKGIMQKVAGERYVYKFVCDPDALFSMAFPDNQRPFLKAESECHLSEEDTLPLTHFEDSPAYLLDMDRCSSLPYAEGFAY
Chain of HSF1 (Q00613 whole entry): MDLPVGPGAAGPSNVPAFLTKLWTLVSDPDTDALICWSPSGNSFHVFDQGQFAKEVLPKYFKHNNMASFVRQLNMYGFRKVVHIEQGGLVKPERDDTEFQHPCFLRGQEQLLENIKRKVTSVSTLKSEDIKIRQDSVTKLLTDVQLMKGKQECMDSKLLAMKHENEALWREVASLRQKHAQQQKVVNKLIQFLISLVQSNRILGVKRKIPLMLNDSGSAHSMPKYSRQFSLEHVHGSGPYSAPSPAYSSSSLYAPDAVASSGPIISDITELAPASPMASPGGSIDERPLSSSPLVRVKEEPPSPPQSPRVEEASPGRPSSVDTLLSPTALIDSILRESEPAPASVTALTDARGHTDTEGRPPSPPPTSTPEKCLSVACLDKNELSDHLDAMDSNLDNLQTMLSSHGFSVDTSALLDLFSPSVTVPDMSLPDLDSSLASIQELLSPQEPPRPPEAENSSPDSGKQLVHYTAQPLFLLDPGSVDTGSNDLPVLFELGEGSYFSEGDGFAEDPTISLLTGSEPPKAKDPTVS

As to ATTTCA, the binding signal was 1.25 fold enrichment (6-mer frequency, TF over GST control) in assay [1]; 1.27 fold enrichment (6-mer frequency, TF over GST control) in assay [2]; 1.26 fold enrichment (6-mer frequency, TF over GST control) in assay [3]; 1.18 fold enrichment (6-mer frequency, TF over GST control) in assay [4]; 1.27 fold enrichment (6-mer frequency, TF over GST control) in [5]; 1.27 fold enrichment (6-mer frequency, TF over GST control) in assay [6]. The binding signal in assay [7] was 1.28 fold enrichment (6-mer frequency, TF over GST control); in assay [8], 1.16 fold enrichment (6-mer frequency, TF over GST control); in [9], 1.22 fold enrichment (6-mer frequency, TF over GST control); in assay [10] it was 1.25 fold enrichment (6-mer frequency, TF over GST control); in assay [11], 1.22 fold enrichment (6-mer frequency, TF over GST control); in assay [12], 1.16 fold enrichment (6-mer frequency, TF over GST control). In addition, the binding signal in assay [13] is 1.22 fold enrichment (6-mer frequency, TF over GST control); in assay [14], 1.28 fold enrichment (6-mer frequency, TF over GST control); in [15], 1.13 fold enrichment (6-mer frequency, TF over GST control); in assay [16], 1.25 fold enrichment (6-mer frequency, TF over GST control); in assay [17], 1.23 fold enrichment (6-mer frequency, TF over GST control); in assay [18], 1.27 fold enrichment (6-mer frequency, TF over GST control).
